The list is not random: actives were taken first. Their share in the collection is about 21%.
Gal4-VP16 FLuc: VP16 counterscreen qHTS for inhibitors of ROR gamma transcriptional activity. Potency, µM (series often up to 53.6 µM), for inactives: top-dose activity, negative = inhibition, usual class: inhibitors. Drosophila S2 Gal4-VP16 UAS-luciferase, luminescence, 20 h. AID 2546, 2010. hit rate 3.5% among 310,000;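 further: Gal4-VP16 expression switched on by copper sulfate through the metallothionein promoter; potency means the concentration at half of the fitted maximal effect; nearly all actives have a fitted effect of over 50% in size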
RORg inh: qHTS for inhibitors of ROR gamma transcriptional activity. Drosophila S2 Gal4-RORgamma UAS-luciferase reporter, 20 h. Potency, µM (titrated, usually from 53.6 µM), without a hit: top-dose activity change, negative = inhibition, usual class: inhibitors. hit rate 5.4% among 310,000; further: potency means the concentration at half of the fitted maximal effect; nearly all actives have a fitted effect of over 60% in size
Target sequence (P51450 whole entry, looked up, the tested form may be a part): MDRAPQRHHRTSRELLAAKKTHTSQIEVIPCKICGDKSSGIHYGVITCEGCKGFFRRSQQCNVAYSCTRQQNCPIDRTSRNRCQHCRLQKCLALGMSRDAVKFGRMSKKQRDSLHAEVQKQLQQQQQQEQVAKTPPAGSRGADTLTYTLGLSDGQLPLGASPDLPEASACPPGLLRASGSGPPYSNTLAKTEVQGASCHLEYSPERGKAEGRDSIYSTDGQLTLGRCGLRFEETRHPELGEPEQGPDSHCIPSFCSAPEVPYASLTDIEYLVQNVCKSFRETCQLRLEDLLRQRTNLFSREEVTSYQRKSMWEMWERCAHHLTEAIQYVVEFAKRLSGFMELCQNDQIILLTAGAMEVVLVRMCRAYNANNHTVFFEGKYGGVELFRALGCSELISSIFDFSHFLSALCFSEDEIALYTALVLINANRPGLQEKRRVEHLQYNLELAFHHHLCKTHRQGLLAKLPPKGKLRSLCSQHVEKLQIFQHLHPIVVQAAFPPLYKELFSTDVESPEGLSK
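Luminescence from a UAS-regulated Photinus luciferase reporter in stably transfected Drosophila Schneider cells is measured; decreased signal marks ROR gamma inhibition. Fusion expression is induced by 700 uM copper sulfate for 20 hr.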
TDP1 cell CPT: qHTS for Inhibitors of human tyrosyl-DNA phosphodiesterase 1 (TDP1): qHTS in cells in presence of CPT; AID 686979, 2013; Potency, µM (titrated, usually from 46.2 µM), for inactives: top-dose activity change, negative = growth inhibition, most hits filed as inhibitors; hit rate 12% among 420,000; chicken DT40 Tdp1-/-;hTDP1 cells + 20 nM CPT, ATP luminescence, 48 h; further: potency means the concentration at half of the fitted maximal effect; nearly all actives have a fitted effect of over 55% in size
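Cell growth measured by CellTiter-Glo luminescence after a minimum 48 h, 37 C compound exposure with 20 nM CPT in Tdp1-knockout DT40 cells stably expressing hTDP1, seeded 400/well; qHTS titration format.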
ELG1 repair inh: qHTS screen for small molecules that inhibit ELG1-dependent DNA repair in human embryonic kidney (HEK293T) cells expressing luciferase-tagged ELG1 | HEK293T ELG1-luciferase reporter, luminescence, 16 h; DNA damage induced by 5-fluorouridine | Potency, µM (series often up to 46.1 µM), for the others: at the top dose activity change, negative = inhibition, hits mostly inhibitors | hit rate 2.3% among 330,000 | AID 504467, 2011; further: potency means the concentration at half of the fitted maximal effect; nearly all actives have a fitted effect of over 55% in size
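In this reporter screen, reduction of luminescence relative to DMSO vehicle indicated activity. Compounds and 5-fluorouridine were added together to 2,000 cells per well, incubated for 16 hr at 37 °C, then developed with ONE-Glo.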
IL1B secr inh: qHTS for Inhibitors of Inflammasome Signaling: IL-1-beta AlphaLISA Primary Screen | THP-1 LPS/ATP IL-1B secretion, AlphaLISA, 16 h; active compounds read low | activity change, % at 57.5 µM | hit rate 4.7% among 360,000; in the data active means activity change below about -50%; inconclusive means mostly about -30% to -49%
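Secreted IL-1B measured by AlphaLISA bead assay after 16 h compound exposure of THP-1 cells; compounds (final up to 57.5 uM) added 1 h before LPS (250 ng/mL) and ATP (1.25 mM) stimulation; lower signal means less secretion.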
TDP1 cell noCPT: qHTS for Inhibitors of human tyrosyl-DNA phosphodiesterase 1 (TDP1): qHTS in cells in absence of CPT; AID 686978, 2013; hit rate 15% among 420,000; DT40 Tdp1-/- hTDP1 cells, no CPT, ATP luminescence, 48 h; Potency, µM (top dose mostly 46.2 µM), for the others: at the top dose activity change, negative = growth inhibition, hits mostly inhibitors; further: potency means the concentration at half of the fitted maximal effect; nearly all actives have a fitted effect of over 55% in size
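Readout: luminescence from CellTiter-Glo after 30 min in the dark at RT. Cells: DT40 Tdp1-/- with stable hTDP1, 400/well. Exposure: compounds alone, ≥48 hr, 37 °C.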
Numbers without * were called inactive; u = inconclusive; x = not tested or not shown; [ ] = dose if it differs, or a comment. Unless noted, the call rests on the fitted dose curve; in most records, active means well fitted curve in the direction sought with a large enough effect; inconclusive means small, poorly fitted or top-dose-only effect, or another doubt; inactive means no such curve, though single readings can be large; an effect the other way counts as inactive or inconclusive. On the % scale 0 is the no-effect control and ±100 the full control effect.

SMILES	Gal4-VP16 FLuc	RORg inh	TDP1 cell CPT	ELG1 repair inh	IL1B secr inh	TDP1 cell noCPT
COc1ccc(N(C)C(=O)Cc2c(C(=O)O)n(C)c3ccccc23)c(OC)c1	-3.1%	4.0%	16.9%	-3.8%	16.1	-2.4%
Cc1ccc(Oc2coc3cc(O)ccc3c2=O)cc1	-2.7%	-7.4%	-5.6%	u	0.4	10.2%
COc1ccccc1NC(=O)NS(=O)(=O)c1ccc(C)cc1	3.2%	6.8%	-1.8%	-1.2%	0.5	2.9%
CCc1ccc(/C=C2\SC(=S)N(CCCC(=O)Nc3ccccc3C(=O)O)C2=O)cc1	20µM*	5.01µM*	-28.6%	11.0%	25.0	-1.7%
Fc1ccc(Cn2c(-c3cccc(Br)c3)nc3ccccc32)cc1	x	x	u	x	x	18.4µM*
Cc1ccc(C)c(N2CCN(CCCNC(=O)CCn3c(=O)c4cccn4c4cccnc43)CC2)c1	-10.6%	-1.6%	u	4.0%	4.2	u
COC(=O)c1cccc(-n2c(CCC(=O)O)ccc2-c2cccs2)c1	-8.6%	3.6%	-17.3%	17.9%	14.0	6.5%
COc1ccc(NC(=O)CCCN2C(=O)/C(=C\c3ccco3)SC2=S)cc1	u	11.2µM*	u	u	-70.6*	16.4µM*
O=C(c1cc(Sc2ccc(Cl)cc2)nc2ccccc12)N1CCN(c2ccccn2)CC1	-19.1%	-1.8%	u	u	-7.3	u
O=C(/C=C/c1ccc(Cl)c(Cl)c1)NC1=NCCS1	u	7.94µM*	-23.0%	u	-4.3	-12.6%
Cc1nc(N2CCN(S(=O)(=O)c3cccc4nonc34)CC2)c2c3c(sc2n1)CCCC3	3.6%	-33.6%	u	18.4µM*	-2.9	16.4µM*
CCc1noc(C)c1C(=O)Nc1ccccc1N1CCOCC1	x	x	u	11.5%	20.3	u
CCCCn1cnc2c(oc3ccccc32)c1=O	-12.6%	0.5%	-3.5%	u	-12.1	-15.9%
COc1ccc2nc(NC(=O)c3ccc(F)cc3)sc2c1	-6.2%	11.2µM*	3.2%	u	-26.3	-17.1%
O=C(O)CCCNc1cc(N2CCN(C(=O)c3ccco3)CC2)c2noc3c2c1C(=O)c1ccccc1-3	-13.8%	u	u	-28.4%	u	u
O=C(NN=Cc1ccc(N2CCOCC2)s1)c1ccc([N+](=O)[O-])cc1	x	x	u	9.2µM*	u	18.4µM*
Cc1ccc(-c2nc(SCC(=O)N3CCc4ccccc43)c3c(=O)n(C)c(=O)n(C)c3n2)cc1	x	x	-3.1%	x	x	-7.8%
O=c1c2sc3ccccc3c2n(Cc2cccc(C(F)(F)F)c2)c(=O)n1-c1ccccc1	x	x	u	x	x	13µM*
COc1cc([N+](=O)[O-])ccc1NC(=O)COC(=O)CCS(=O)(=O)c1ccc(C)cc1	x	x	-6.6%	-2.5%	-4.4	u
O=C(c1cccs1)N1C[C@H](O)[C@@H](n2cc(-c3ccc(F)cc3)nn2)C[C@@H]1c1ccccc1	x	x	-21.7%	x	u	-8.9%
COc1ccccc1CC(=O)Nc1ccc(O)cc1C(=O)O	-9.5%	-1.2%	-15.8%	-0.5%	9.9	-1.8%
CCOC(=O)c1ccc(NC(=S)Nc2ccc(Cl)cn2)cc1	8.91µM*	2.24µM*	u	0.8%	0.0	-25.8%
COc1ccc(S(=O)(=O)Nc2cc(OC)cc3cccnc23)cc1	u	2.51µM*	x	x	x	x
O=C(OCCc1ccccn1)c1cccc([N+](=O)[O-])c1	x	x	0.5%	x	22.5	-4.0%
COc1ccc(CN2C(=O)C(O)(CC(=O)c3ccc4c(c3)OCO4)c3ccccc32)cc1OC (stereo not drawn)	-3.9%	26.1%	6.31µM*	u	20.9	6.31µM*
SMILES	Gal4-VP16 FLuc	RORg inh	TDP1 cell CPT	ELG1 repair inh	IL1B secr inh	TDP1 cell noCPT
Cc1ccc(NC(=O)CSc2nnc(/N=C/N(C)C)s2)cc1	-20.8%	17.8µM*	-14.4%	-8.7%	-5.7	-7.4%
CSC1=C(C#N)C(c2sccc2C)CC(=O)N1 (stereo not drawn)	6.2%	10.9%	u	6.8%	-75.9*	-24.6%
CC(C)(C)N(Cc1ccccc1)C(=O)c1cc2ccccc2o1	x	x	u	u	4.5	11.6µM*
O=C(CSc1nc2ccc([N+](=O)[O-])cc2[nH]1)NC1CCCCC1	-0.6%	-26.8%	u	-11.9%	0.0	25.9µM*
CNCCCCc1cnc(C)c2[nH]c3ccccc3c12	-4.2%	-30.3%	6.5%[9.04 µM]	x	x	-22.0%[9.04 µM]
CC(=O)c1ccc(OCC(=O)OCC(=O)N(CC(C)C)c2c(N)n(Cc3ccccc3)c(=O)[nH]c2=O)cc1	x	x	10.8%	-3.8%	3.3	-2.0%
CCC(=O)Nc1ccc(S(=O)(=O)NC[C@H]2O[C@@H](n3cc(C)c(=O)[nH]c3=O)C[C@@H]2O)cc1	x	x	1.5%	x	-8.3	3.8%
CC(NC(=O)CC1CCCCC1)c1ccccc1 (stereo not drawn)	2.1%	-29.5%	-9.1%	10.6%	3.7	1.0%
CCc1ccc(NC(=O)CCn2c(-c3ccc(OC)cc3)cc(C(C)=O)c2C)cc1	x	x	16.4µM*	x	x	16.4µM*
Cc1nc(C/C(=N\N)c2ccc(O)cc2O)cs1	-1.2%	11.7%	-5.0%	-7.7%	30.6	-9.7%
O=C(Nc1ccc2nc3n(c(=O)c2c1)CCCCC3)C(=O)N1CCN(c2ccccc2)CC1	-2.4%	42.2%	-19.3%	u	10.5	u
COc1ccccc1CNc1ccc(-c2nc(-c3cccc(C)c3)no2)cc1[N+](=O)[O-]	x	x	-0.8%	x	x	-14.8%
COc1ccccc1/C=C/C1(C(=O)NC2CCCC2)CC(=O)N1c1ccc(F)cc1 (stereo not drawn)	5.8%	-13.5%	18.4µM*	u	-88.9*	u
COc1ccc(CNCCC(c2ccc(F)cc2)c2ccc(OC(C)C)cc2)cc1OC (stereo not drawn)	u	u	16.4µM*	u	-96.0*	14.6µM*
CC(=O)c1ccc(N2CCN(CC(=O)Nc3ccc4c(c3)OCCO4)CC2)cc1	0.4%	19.2%	-3.0%	5.7%	-12.4	-29.5%
O=C(Cc1ccc(NC(=O)C2CCN(C(=O)C3CCCCC3)CC2)cc1)Nc1ccc(C(=O)N2CCOCC2)cc1	x	x	-7.0%	x	u	-5.9%

Screens deposited in PubChem BioAssay by National Center for Advancing Translational Sciences (NCATS).
